# Experimental data reported in the supplement of paper PMC3334620.
# In all, about 33,000 sequences were measured (“E-score (-0.5 to 0.5)”: median about -0.0034, highest 2% from about 0.25 on). This is one part of a sample in which the highest values are shown more often than they occur.
# Biological target: T1, Yap3 (UniProt P38749)
# T1 sequence: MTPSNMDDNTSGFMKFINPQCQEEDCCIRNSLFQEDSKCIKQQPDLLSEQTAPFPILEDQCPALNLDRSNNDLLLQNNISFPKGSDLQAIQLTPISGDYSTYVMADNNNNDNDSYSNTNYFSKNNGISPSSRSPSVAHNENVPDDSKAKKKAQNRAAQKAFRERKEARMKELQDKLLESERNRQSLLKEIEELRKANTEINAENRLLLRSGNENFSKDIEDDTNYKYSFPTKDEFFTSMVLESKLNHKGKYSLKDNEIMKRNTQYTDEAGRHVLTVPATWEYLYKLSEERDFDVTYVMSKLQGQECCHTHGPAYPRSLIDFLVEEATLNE
# Assay: PBM E-score (8-mer binding enrichment) (E-score (-0.5 to 0.5)); higher = stronger / more preferred TF binding
# Conditions: protein concentration: 100 nM; construct: GST-full length
# Procedure: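 Universal 'all 10-mer' protein binding microarrays (Agilent AMADID 015681) probed with GST-tagged S. cerevisiae TFs (full-length or DBD) made by in vitro transcription/translation (PURExpress), about 100-200 nM. Bound TF was detected with fluorescent anti-GST. Each ungapped 8-mer (which stands for itself and its reverse complement) is scored by the PBM enrichment score (E-score), a modified Wilcoxon-Mann-Whitney statistic from -0.5 to +0.5, computed with the Universal PBM Analysis Suite. Scale: above 0.35 generally sequence-specific binding.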
row,Sequence,PBM E-score
1,AAGATACA,0.262
2,ATATGATC,0.294
3,TATTTCAA,0.235
4,ATTTGTTA,0.166
5,CCAATTTA,0.258
6,TCCGCAAA,0.0357
7,CGTGCACC,-0.0988
8,ATTACGGA,0.295
9,ATACTACA,0.28
10,CCAACAGC,0.0293
11,TGAGTAAA,0.161
12,ATTGGGCA,-0.0331
13,GATACTGA,0.0116
14,GTATTTTA,0.0831
15,ATTTTTAA,0.295
16,CGAGATAA,0.29
17,CTATATTC,0.151
18,AGGTAATA,0.294
19,ACTTATAG,-0.0355
20,CTATCTTA,0.126
21,GTTACGTA,0.182
22,AATCATGA,0.275
23,CTAGATCC,-0.0756
24,ACGCGAAT,0.106
25,ACCATAAA,0.141

row,Sequence,PBM E-score
1,CATTAAAA,0.281
2,GAAATATA,0.248
3,ATGCGCAT,0.315
4,CATAACCA,0.0668
5,TAATCCAA,0.24
6,AATGGCTA,0.169
7,ACATGGGT,-0.0457
8,GTATGAAA,0.29
9,GAACGGAA,0.0365
10,TATATTAA,0.315
11,AATATTCG,0.223
12,GTAATCTA,0.319
13,CTTATAAA,0.187
14,ATTACAGG,0.268
15,ATAAATAG,0.195
16,AATTTAAT,0.261
17,GCAGGTTA,-0.0925
18,AAACCTCG,-0.132
19,ATTAATTC,0.3
20,GATCAACA,-0.0544
21,CCACTTAC,0.257
22,CATAGTAA,0.198
23,GTAAAATA,0.117
24,CCAATTAC,0.274
25,CTACAAAA,0.0817

row,Sequence,PBM E-score
1,GTCCTAAC,-0.0915
2,ACACCCTG,-0.133
3,AACTTTTC,0.0947
4,GATTCAAA,0.0843
5,GGTAATCA,0.189
6,GCTTACGA,0.219
7,ATGACGTG,0.127
8,CACGCCTA,-0.1
9,GAGTCTAA,0.00387
10,AACTTGCA,0.108
11,TTATCAAA,0.283
12,ACGGCTAT,-0.0939
13,AACAACTA,0.0618
14,CAAGTTCA,-0.00101
15,CATTACAC,0.205
16,CCGCGGCA,0.135
17,CATGTTGC,-0.0984
18,AGTATTAG,0.327
19,CATTGGTA,0.0377
20,AATGAGCA,-0.00708
21,CGGTAATA,0.202
22,CCGCGCGC,0.0469
23,CAACGGTA,-0.108
24,ATTGGCTC,0.0983
25,ATTAAACG,0.215

row,Sequence,PBM E-score
1,CTGACACC,-0.174
2,ATTACCAC,0.136
3,GAAAGCAC,0.112
4,ATAAGTCC,0.0332
5,CAGCACAC,-0.173
6,ATTAGTCC,0.207
7,GAATGATA,0.295
8,AACAAAAC,0.239
9,GCGTTGCA,-0.112
10,TCGGGGAA,0.0864
11,CTTACTTA,0.113
12,AATGATAT,0.242
13,ATGTAAGA,0.277
14,GGTAATTA,0.221
15,ACATATAA,0.29
16,TCGGAAAA,0.275
17,AACAATTG,-0.0238
18,ACTTTATG,0.124
19,AATCAACG,0.109
20,GTCAAAGA,-0.0517
21,ATTCACAG,0.0188
22,AACACGAT,0.0988
23,TGTCGAAA,-0.0162
24,AACAGACG,-0.0301
25,TGAGCTCA,0.0969

row,Sequence,PBM E-score
1,ACTATAAA,0.237
2,AGTTATTA,0.184
3,AGATTACG,0.213
4,AGCATGAC,-0.037
5,ATGAATGA,0.106
6,GCTAATCA,0.164
7,GCGCGCGA,0.121
8,GAATGTAA,0.221
9,CTATTACC,-0.0641
10,ACGGCAAT,0.285
11,GGAAAGAA,0.0609
12,GCTTGGAC,-0.0766
13,AGAAATGA,0.0784
14,TAAAAACA,0.246
15,AAAATAGT,0.12
16,AAAATTTG,0.0972
17,TCGATGCA,-0.0467
18,CACTACTG,0.0352
19,TAATTAGA,0.291
20,CACAGTAG,0.0618
21,AACAATTA,0.323
22,CAATATAA,0.307
23,GTAATACA,0.273
24,CCCATTGA,-0.0177
25,TCAGCGCA,-0.216

row,Sequence,PBM E-score
1,ATCTATCC,0.00162
2,AGAAGGTG,0.029
3,TCACTAAA,0.121
4,ACTACACG,0.0255
5,CGAAGTAA,0.0985
6,ACCAGCAG,-0.186
7,AAAAATTG,0.0568
8,AGTAACTG,0.0876
9,CAAATTTA,0.203
10,ACCTAGTA,-0.119
11,AAGAAAAT,0.273
12,TATCAAAA,0.23
13,ACCCTGTA,0.00489
14,AGAATTAG,0.0612
15,ATAATAAC,0.173
16,CCTGTTCC,-0.0284
17,AGGTTTGA,-0.014
18,GAATCAAA,0.0372
19,GGTTATTA,0.158
20,CCAGCAAA,0.0803
21,GTCTGCAA,-0.0254
22,GAACCCTA,-0.054
23,ATCCCTGA,-0.0313
24,ATGCATTA,0.333
25,CACTAACA,0.162

row,Sequence,PBM E-score
1,ACTAATGA,0.264
2,AAACGGGA,0.12
3,AATATTAC,0.31
4,CGCACACG,-0.135
5,GTCGGAAA,0.263
6,CCCAACGA,-0.0115
7,GACTGAGC,-0.255
8,AGATCTAT,-0.115
9,GTGTAACA,-0.00489
10,GAAACGAC,0.123
11,GGAAGGTA,-0.0252
12,AATGATTA,0.325
13,TAATAAAA,0.324
14,AATCAACC,-0.0555
15,GTTAATAA,0.223
16,ACTTACGC,0.122
17,ATCTGCCG,0.101
18,GGTCGCCA,-0.186
19,GCCAGTAA,-0.206
20,AGACTATC,0.0563
21,ATCAGCTC,0.00619
22,GTAGCCGA,-0.114
